Results on 52 molecules are retold here after PubChem BioAssay AID1671190 (National Center for Advancing Translational Sciences (NCATS), 2021).

About 6,100 (1.1%) of roughly 580,000 compounds were called active. About 15% were inconclusive and are not listed. Shown is part of a subset that was picked to be rich in actives. Values without a mark were called inactive. Calls come from the whole dose curve; as a rule, active = well fitted inhibition curve with a large enough effect; inconclusive = small, poorly fitted or top-dose-only effect, or another doubt; inactive = no such curve, though single readings can be large or run the other way.
% is set by controls: 0 for no effect and ±100 for the full control effect; potency is the fitted concentration of half-maximal effect.

Chain of Polyunsaturated fatty acid lipoxygenase ALOX12 (Homo sapiens) (P18054 whole entry, looked up): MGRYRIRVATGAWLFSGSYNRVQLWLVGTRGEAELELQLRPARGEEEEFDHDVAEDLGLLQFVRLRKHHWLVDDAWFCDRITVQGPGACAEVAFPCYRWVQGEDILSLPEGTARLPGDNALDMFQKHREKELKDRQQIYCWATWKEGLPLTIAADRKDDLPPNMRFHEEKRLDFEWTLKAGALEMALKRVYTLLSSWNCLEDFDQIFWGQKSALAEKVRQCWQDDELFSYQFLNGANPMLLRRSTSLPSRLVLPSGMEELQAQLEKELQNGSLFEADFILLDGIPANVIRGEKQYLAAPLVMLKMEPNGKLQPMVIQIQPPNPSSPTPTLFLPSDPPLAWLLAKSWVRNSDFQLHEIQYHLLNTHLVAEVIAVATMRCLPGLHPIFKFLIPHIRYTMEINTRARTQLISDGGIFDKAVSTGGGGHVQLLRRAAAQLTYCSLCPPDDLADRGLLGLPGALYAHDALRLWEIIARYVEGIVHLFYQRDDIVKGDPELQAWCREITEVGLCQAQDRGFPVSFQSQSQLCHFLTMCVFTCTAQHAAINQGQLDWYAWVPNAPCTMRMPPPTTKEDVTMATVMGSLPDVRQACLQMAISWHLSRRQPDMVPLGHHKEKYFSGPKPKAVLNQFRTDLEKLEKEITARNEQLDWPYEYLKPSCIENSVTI

This assay concerns the target Polyunsaturated fatty acid lipoxygenase ALOX12 (Homo sapiens) (UniProt P18054). In words: Primary qHTS assay for inhibitors of human arachidonate 12S-lipoxygenase (ALOX12): Round 2. As to conditions: purified 12hLO, xylenol orange hydroperoxide absorbance; series mostly up to 108 µM; activity change, negative = inhibition: at the top concentration. The method, boiled down: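 Purified human 12hLO at 150 nM in 25 mM Hepes, 0.01% Triton X-100, pH 7.0, preincubated 15 min at room temperature with compound. Reaction started with 40 uM arachidonic acid, 30 min at room temperature. Hydroperoxide measured by Fe-xylenol orange, 573/405 nm absorbance ratio.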
In general terms: In qHTS, concentration-response curves come from the screen itself.
For the molecule `CNC(=O)c1nn(CC(=O)NC(C)c2ccccc2)c(=O)c2ccccc12` (configuration not stated), the “activity change, negative = inhibition” value was 3.81%.

With `C=CCN(C)C(=O)[C@@H](C)C1CC[C@@]2(C)Cc3sc(NS(=O)(=O)c4ccc(Cl)cc4)nc3[C@@H](C)[C@@H]2[C@H]1O` (some centres not stated), the Potency was 31.6 µM (active).

For the molecule `CCc1nc(Nc2ccc3nccnc3c2)c2oc3ccccc3c2n1`, the “activity change, negative = inhibition” value was -5.11%.

For the molecule `Cc1ccc(NC(=O)CCc2nc(C(C)(C)C)no2)nc1`, the “activity change, negative = inhibition” value is -2.76%.

Take `Cc1cccc(OCCn2c(CN3CCCCC3)nc3ccccc32)c1`: the “activity change, negative = inhibition” value is 5.02%.

Regarding `COc1ccccc1CNC(=O)c1ncoc1-c1cccc(C)c1`, the “activity change, negative = inhibition” value is 3.56%.

As to `Cc1cc2oc(C(=O)NCc3ccc4c(c3)OCO4)cc(=O)c2cc1C`, the “activity change, negative = inhibition” value was -0.692%.

Take `Oc1c(Br)cc(/C=N/NC(=S)NCC2CCCO2)cc1Br` (configuration not stated): the “activity change, negative = inhibition” value is 6.06%.

`CCC1CCCCN1C(=O)Cn1c(=O)n(CCCCCC(=O)NCc2ccccc2)c(=O)c2sccc21` (configuration not stated): the “activity change, negative = inhibition” value is -3.5%.

With `CC1CCCN(CC(=O)Nc2oc3ccccc3c(=O)c2-c2ccccc2)C1` (configuration not stated), the “activity change, negative = inhibition” value was 53.9%.

Regarding `COc1cc(NS(=O)(=O)c2ccc(N/C=C(\C=O)c3nc4cc(Cl)ccc4o3)cc2)nc(OC)n1`, the Potency is 22.4 µM (active).

In the case of `CC(C)Oc1ccc(Cc2n[nH]c(=S)n2Cc2ccccc2)cc1Cl`, the “activity change, negative = inhibition” value was -6.13%.

On to `O=C1OC(C2CC2)c2cc3c(cc21)OCCO3` (configuration not stated), for which the “activity change, negative = inhibition” value was 0.0886%.

Turning to `COc1ccccc1N1CCN(C(=O)CSc2nccn3nc(-c4ccccc4)cc23)CC1`, the “activity change, negative = inhibition” value was 9.23%.

On to `Cc1[nH]n(C)c(=O)c1C(=O)c1c(-c2c(Cl)cccc2Cl)noc1C`, for which the “activity change, negative = inhibition” value was -37.5%.

For `CCCCC/C=C/C1=CC(=O)C[C@H](c2ccc(Cl)cc2)C1`, the Potency is 35.5 µM (active).

In the case of `O=C(COC(=O)c1cnccn1)Nc1ccc(Cl)cc1C(F)(F)F`, the Potency is 10 µM (active).

With `Cc1ccc(NC(=O)c2oc(=O)c3ccccc3c2-c2ccccc2)c(C)c1`, the “activity change, negative = inhibition” value was -8.51%.

`CSCC[C@@H](NC(=O)C(c1ccccc1)c1ccccc1)C(=O)O`: the “activity change, negative = inhibition” value is -10.3%.

`O=S(=O)(NCCc1nnc2ccc(SCc3ccc(Cl)cc3Cl)nn12)c1ccccc1`: the “activity change, negative = inhibition” value was -19.8%.

Turning to `CCc1ccccc1NC(=O)Nc1c(NC2CCCC2)c2ccccc2oc1=O`, the “activity change, negative = inhibition” value was 3.81%.

As to `Cc1ccc(C(=O)N2CCC(c3n[nH]c(=O)n3Cc3ccc(F)cc3)CC2)cc1`, the “activity change, negative = inhibition” value is 10.3%.

Turning to `CCc1ccc(NC(=O)Cc2nc(-c3c(N)n(C)c(=O)n(C)c3=O)cs2)cc1`, the “activity change, negative = inhibition” value is -21.8%.

For `O=C(Cc1cccc2ccccc12)NCCc1cccc2cccnc12`, the “activity change, negative = inhibition” value is 18.3%.

In the case of `CCn1ncc(N2CCC(NC(=O)c3ccc(OC(C)C)cc3)CC2)cc1=O`, the “activity change, negative = inhibition” value was 42.2%.

Turning to `S=C(NCCC1=CCCCC1)Nc1ccccc1`, the “activity change, negative = inhibition” value is -11.4%.

As to `C/C(=N\NC(=S)NC1CCCCC1)c1ccc(C)o1`, the Potency was 5.01 µM (active).

Consider `Clc1cccc(CN2CCN(Cc3nnsc3Cl)CC2)c1`, for which the “activity change, negative = inhibition” value was 22.4%.

As for `COc1ccc(CCNC(=O)c2sc(NC(C)C)nc2C)cc1`, the “activity change, negative = inhibition” value was 15.6%.

With `O=C(NC(c1ccccc1)c1cc2ccccc2o1)C1CCCC1` (configuration not stated), the “activity change, negative = inhibition” value is -10.2%.

In the case of `Cc1ccc(S(=O)(=O)N2CCOCC2)cc1NC(=O)c1ccncc1`, the “activity change, negative = inhibition” value was 5.28%.

Regarding `CC(C)Oc1ccc(C(=O)NC(C)(C)CO)cc1`, the “activity change, negative = inhibition” value is -27.6%.

Take `COC(=O)c1ccc2nc(-c3ccc(Cl)cc3)c(Cc3cccc(F)c3)n2c1`: the Potency is 44.7 µM (active).

For `Cc1cccc(NC(=S)N2CCC(O)CC2)c1C`, the “activity change, negative = inhibition” value was 6.13%.

As for `Cc1ccc(CNCc2ccc3c(c2)OCO3)c(C)c1`, the Potency was 44.7 µM (active).

Take `CCCc1nc(-c2ccccc2O)n(-c2ccccc2)n1`: the “activity change, negative = inhibition” value is -20.5%.

As to `COc1ccccc1CNC(=O)c1cc(-c2cc(Cl)ccc2C)n[nH]1`, the “activity change, negative = inhibition” value was 4.1%.

Consider `O=C(CSc1nc(CN2CCOCC2)nc2ccccc12)N1CCN(Cc2ccccc2)CC1`, for which the “activity change, negative = inhibition” value is -5.8%.

As for `O=C(NC1C2CC3CC(C2)CC1C3)c1cccc(Br)c1` (configuration not stated), the “activity change, negative = inhibition” value is -20.3%.

Turning to `CN(C)c1ccc(C(=O)NCc2nnc3cc(-c4nc(C5CC5)no4)ccn23)cc1`, the “activity change, negative = inhibition” value is 2.96%.

Regarding `N#Cc1ccccc1COC(=O)c1ccc(Br)cc1`, the “activity change, negative = inhibition” value is -29.1%.

Regarding `CC(CCc1ccccc1)NC(=O)C1CC=CCC1` (configuration not stated), the Potency entry is “inactive”.

Take `CCN(CC)c1nc2ccccc2nc1C(=O)Nc1cc(OC)ccc1OC`: the “activity change, negative = inhibition” value was 2.3%.

As for `CN(C)C(=O)C(NCCc1c[nH]c2ccccc12)c1ccccc1` (configuration not stated), the “activity change, negative = inhibition” value was 0.261%.

On to `CC(=O)N1CCC2(CCCN(Cc3ccccc3)C2)CC1`, for which the “activity change, negative = inhibition” value was -19.8% [at 57.4 µM].

Turning to `O=S(=O)(c1cc(Cl)ccc1Cl)N1CCN(Cc2ccco2)CC1`, the “activity change, negative = inhibition” value was -3.3%.

As for `CCn1cc(CN2CCC(N3CC(OCC4CC4)C34CCCCC4)CC2)cn1` (configuration not stated), the “activity change, negative = inhibition” value is 34.7%.

Take `N#CC1CCN(C(=O)c2nc(-c3ccc(Cl)cc3)c3ccccn23)CC1`: the “activity change, negative = inhibition” value was -3.2%.

On to `CS(=O)(=O)c1ccc(C(=O)NNC(=O)c2cccs2)cc1`, for which the “activity change, negative = inhibition” value is 3.89%.

In the case of `COCc1[nH][nH]c(=O)c1C=Nc1ccc(F)cc1F`, the Potency was 12.6 µM (active).

For `CCN(CC)CCC(=O)Nc1c(C(=O)OC)[nH]c2ccccc12`, the “activity change, negative = inhibition” value is 2.76%.

For `Cc1ccc(C)c(N2CCN(c3ccc4cc(S(=O)(=O)N5CCC(C)CC5)ccc4n3)CC2)c1`, the Potency was 50.1 µM (active).
